Outcome and AC50 data for 15 compounds are collected here from PubChem BioAssay (EPA / NIEHS).

Results filed as inconclusive are left out. Calls of active or inactive are those of the source. Rule for the calls, unless noted: active = hit-call score of the fitted dose curve at least 0.9, where 1 is the maximum; inconclusive = response in the unintended direction; inactive = score below 0.9.

The nature of assay [1]: Tanguay_ZF_120hpf_AXIS_legacy: (Legacy) Oregon State University Tanguay Lab 120 Hour Post-fertilization zebrafish Assay for Body Axis Malformation (AID 2283635).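 For AC50: potency for an increased fraction of larvae scored with body axis malformation.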 The procedure, abridged:
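Each dechorionated embryo was exposed alone from 6 hpf, with DMSO at 0.64% (vol/vol) and trimethyltin chloride 5 uM as positive control. Axis malformation was recorded at 120 hpf unless the embryo had died.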

The nature of assay [2]: Tanguay_ZF_120hpf_EYE_legacy: (Legacy) Oregon State University Tanguay Lab 120 Hour Post-fertilization zebrafish Assay for Eye Malformation (AID 2283636).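 Note: binary presence or absence of eye malformation scored by brightfield in 120 hpf larvae.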 In a few lines: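 Dechorionated Tropical 5D zebrafish embryos, one per well from 6 hpf, static exposure to 120 hpf at 28C, 0.64% DMSO. Eye malformation scored present/absent by brightfield; dead embryos not scored.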
A short description of assay [3]: Tanguay_ZF_120hpf_JAW_legacy: (Legacy) Oregon State University Tanguay Lab 120 Hour Post-fertilization zebrafish Assay for Jaw Malformation (AID 2283638).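 For AC50: active means more embryos with jaw malformation than DMSO controls.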 In a few lines: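 Wild-type 5D embryos, chorion removed at 4 hpf, dosed singly from 6 hpf; 28C static, sealed, foil-covered, to 120 hpf. Endpoint: jaw defect yes/no (brightfield); mortality excludes scoring.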

Assay [4] in a line: Tanguay_ZF_120hpf_PE_legacy: (Legacy) Oregon State University Tanguay Lab 120 Hour Post-fertilization zebrafish Assay for Pericardial Edema (AID 2283640).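 For AC50: potency for increased incidence of pericardial edema versus DMSO baseline.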 In a few lines: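 Zebrafish larvae are exposed from early development to 120 hpf at 28C, with 0.64% DMSO final. Each surviving larva receives a yes/no pericardial edema call by brightfield imaging, analysed relative to the DMSO baseline.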

The nature of assay [5]: Tanguay_ZF_120hpf_BRAI_legacy: (Legacy) Oregon State University Tanguay Lab 120 Hour Post-fertilization zebrafish Assay for Brain Malformation (AID 2283641). The procedure, abridged: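 Static exposure of staged wild-type embryos until 120 hpf, kept at 28C with light excluded and final DMSO of 0.64% (vol/vol). Presence or absence of brain malformation was noted under brightfield; mortality precluded scoring.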

Assay [6] is described as follows: Tanguay_ZF_120hpf_PFIN_legacy: (Legacy) Oregon State University Tanguay Lab 120 Hour Post-fertilization zebrafish Assay for Pectoral Fin Malformation (AID 2283648).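 Note: each larva judged yes or no for fin defect by brightfield with dead larvae skipped.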 The procedure, abridged: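 Dechorionated Tropical 5D wild-type zebrafish embryos, one per well, statically exposed from 6 to 120 hpf at 28C with 0.64% DMSO final. Pectoral fin malformation scored present/absent by brightfield at 120 hpf; not scored in dead embryos.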

The nature of assay [7]: Tanguay_ZF_120hpf_CFIN_legacy: (Legacy) Oregon State University Tanguay Lab 120 Hour Post-fertilization zebrafish Assay for Caudal Fin Malformation (AID 2283649). The procedure, abridged:
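Single dechorionated 5D wild-type embryos are dosed at 6 hpf (final DMSO 0.64%) and held statically at 28C. Caudal fin malformation is recorded as present or absent at 120 hpf under brightfield, excluding dead embryos.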

Assay [8] in a line: Tanguay_ZF_120hpf_PIG_legacy: (Legacy) Oregon State University Tanguay Lab 120 Hour Post-fertilization zebrafish Assay for Pigmentation Malformation (AID 2283650). In a few lines:
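Dechorionated Tropical 5D wild-type embryos, one per well from 6 hpf, statically exposed at 28C in the dark until 120 hpf, 0.64% DMSO final. Pigmentation scored present/absent by brightfield microscopy; dead embryos not scored; fitted versus DMSO.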

A short description of assay [9]: Tanguay_ZF_120hpf_CIRC_legacy: (Legacy) Oregon State University Tanguay Lab 120 Hour Post-fertilization zebrafish Assay for Circulatory Malformation (AID 2283651). The procedure, abridged:
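Using wild-type Tropical 5D zebrafish, we exposed dechorionated embryos from 6 to 120 hpf in embryo medium with 0.64% DMSO. Circulatory defects were scored as present or absent; 5uM trimethyltin chloride served as positive control.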

Read-out in assay [10]: kallikrein-3 (KLK3), KLK3 (gene 354)
In words: LTEA_HepaRG_KLK3: Life Technologies and Expression Analysis (LTEA) Assay for kallikrein-3 (KLK3) using HepaRG (AID 2283652; active = hit-call score of the fitted dose curve at least 0.9, where 1 is the maximum; inactive = score below 0.9). The note with it: mRNA level, 48 h; actives raise or lower the signal. The procedure, abridged: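 Differentiated human HepaRG cells in serum-free induction medium exposed 48 h in duplicate, eight-point half-log series from 100 uM in 0.5% DMSO. KLK3 mRNA by qRT-PCR, normalised to ACTB, GAPDH, POLR2A; bidirectional fit versus DMSO.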

Read-out in assay [11]: solute carrier (SLC22A6), SLC22A6 (gene 9356)
The assay can be described thus: LTEA_HepaRG_SLC22A6: Life Technologies and Expression Analysis (LTEA) Assay for solute carrier (SLC22A6) using HepaRG (AID 2283653; active = hit-call score of the fitted dose curve at least 0.9, where 1 is the maximum; inactive = score below 0.9). The note with it: mRNA level, 48 h; actives raise or lower the signal. In a few lines: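 Gene-expression endpoint in HepaRG hepatic cells: duplicate 8-point concentration-response, highest 100 uM, 48 h treatment in serum-free medium with 0.5% DMSO. SLC22A6 expression measured by qRT-PCR, normalised to ACTB/GAPDH/POLR2A.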

Assay [12] can be described thus: Tanguay_ZF_120hpf_SWIM_legacy: (Legacy) Oregon State University Tanguay Lab 120 Hour Post-fertilization zebrafish Assay for Swim Bladder Malformation (AID 2283654).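 Note: swim bladder malformation in each larva scored yes or no under brightfield.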 The procedure, abridged:
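Dechorionated wild-type Tropical 5D zebrafish embryos, one per well from 6 hpf, were statically exposed at 28C until 120 hpf in 0.64% DMSO. Swim bladder malformation scored as present/absent by brightfield microscopy; not scored in dead larvae.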

A short description of assay [13]: Tanguay_ZF_120hpf_TRUN_legacy: (Legacy) Oregon State University Tanguay Lab 120 Hour Post-fertilization zebrafish Assay for Truncated Body (AID 2283655). In a few lines:
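Single dechorionated zebrafish embryos received test chemical from 6 hpf in 0.64% DMSO, kept at 28C. At 120 hpf, brightfield inspection noted any truncated body.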

Read-out in assay [14]: matrix metalloproteinase-1 (MMP1), MMP1 (gene 4312)
The assay can be described thus: LTEA_HepaRG_MMP1: Life Technologies and Expression Analysis (LTEA) Assay for matrix metalloproteinase-1 (MMP1) using HepaRG (AID 2283658; active = hit-call score of the fitted dose curve at least 0.9, where 1 is the maximum; inactive = score below 0.9). Conditions: mRNA level, 48 h; actives raise or lower the signal. The procedure, abridged:
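In this screen, human liver HepaRG cultures receive each chemical in duplicate for 48 h (top 100 uM, 0.5% DMSO). MMP1 expression is then quantified by TaqMan qRT-PCR with ACTB/GAPDH/POLR2A normalization.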

Read-out in assay [15]: Broad substrate specificity ATP-binding cassette transporter ABCG2 (Homo sapiens) (UniProt Q9UNQ0)
In words: CLD_ABCG2_6hr: CellzDirect (CLD) Gene Expression Assay for ABC Transporter (ABCG2) at 6 hours (AID 2283660). In a few lines:
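Primary human hepatocytes dosed daily with chemicals at multiple concentrations (0.2% DMSO vehicle), harvested 6 h after dosing. ABCG2 mRNA induction read by quantitative nuclease protection assay (qNPA) chemiluminescence; gain of signal fitted against DMSO baseline.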

A short description of assay [16]: Tanguay_ZF_120hpf_OTIC_legacy: (Legacy) Oregon State University Tanguay Lab 120 Hour Post-fertilization zebrafish Assay for Otic Vesicle Malformation (AID 2283639). In a few lines:
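Otic vesicle malformation is read as a yes/no morphology call at 120 hpf. Exposure is static at 28C with 0.64% (vol/vol) DMSO; embryos that die are excluded from non-mortality endpoints.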

Assay [17] in a line: Tanguay_ZF_120hpf_NC_legacy: (Legacy) Oregon State University Tanguay Lab 120 Hour Post-fertilization zebrafish Assay for Notochord and Tail Malformation (AID 2283656). The procedure, abridged:
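Dechorionated 5D zebrafish, 1/well from 6 hpf; static exposure to 120 hpf, 28C, sealed, dark; final DMSO 0.64% v/v. NC scored binary (present/absent); dead embryos not scored. Fit vs DMSO baseline, gain direction.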

Assay [18] can be described thus: Tanguay_ZF_120hpf_SOMI_legacy: (Legacy) Oregon State University Tanguay Lab 120 Hour Post-fertilization zebrafish Assay for Somite Malformation (AID 2283647). In a few lines:
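Somitogenesis defects are recorded as binary calls in whole larvae at 120 hpf after continuous static chemical exposure starting at 6 hpf in dechorionated 5D embryos. DMSO serves as negative control and baseline.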

Chain of Broad substrate specificity ATP-binding cassette transporter ABCG2 (Homo sapiens) (Q9UNQ0 whole entry, looked up): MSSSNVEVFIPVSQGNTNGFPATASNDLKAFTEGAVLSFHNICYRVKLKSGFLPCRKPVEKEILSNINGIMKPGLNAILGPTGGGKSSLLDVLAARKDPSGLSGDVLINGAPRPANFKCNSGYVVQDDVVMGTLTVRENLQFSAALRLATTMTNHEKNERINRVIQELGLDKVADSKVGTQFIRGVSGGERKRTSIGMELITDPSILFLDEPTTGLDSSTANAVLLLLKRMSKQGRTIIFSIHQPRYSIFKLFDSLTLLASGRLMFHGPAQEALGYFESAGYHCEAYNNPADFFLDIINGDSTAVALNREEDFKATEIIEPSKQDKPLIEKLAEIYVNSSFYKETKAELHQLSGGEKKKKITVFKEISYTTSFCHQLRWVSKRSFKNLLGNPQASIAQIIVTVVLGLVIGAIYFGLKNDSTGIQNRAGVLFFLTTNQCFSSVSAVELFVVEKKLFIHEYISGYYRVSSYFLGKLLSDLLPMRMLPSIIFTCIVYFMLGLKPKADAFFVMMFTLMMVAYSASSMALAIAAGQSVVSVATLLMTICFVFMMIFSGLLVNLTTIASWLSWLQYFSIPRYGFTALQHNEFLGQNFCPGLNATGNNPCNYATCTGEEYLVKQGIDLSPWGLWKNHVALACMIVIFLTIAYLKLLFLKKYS

Turning to `CC1(C)C(C=C(Cl)Cl)C1C(=O)OC(C#N)c1ccc(F)c(Oc2ccccc2)c1` (stereo not drawn), the call in assay [1], in assay [2], in assay [3], in assay [4], in [5] and in assay [6] was inactive. The outcome in [7], in assay [8], in assay [9], in assay [10], in assay [11] and in [12] was inactive. Further, the compound was classed as inactive in assay [13], in [14] and in [15].

For the compound `O=C(O)COc1ccc(Cl)cc1Cl`, the compound was called inactive in assay [1], in [3], in [16], in [4], in assay [5] and in assay [6]. The compound was called inactive in assay [7], in [8], in [9], in assay [13], in assay [17] and in assay [15].

With `CCN(CC)C(=O)SCc1ccc(Cl)cc1`, the call in assay [1], in assay [3], in [4], in assay [5], in [18] and in assay [6] was inactive. The compound was called inactive in [7], in [8], in assay [9], in assay [12] and in assay [17].

For `CC(C)N(C(=O)COc1nnc(C(F)(F)F)s1)c1ccc(F)cc1`, the result in assay [2], in assay [3], in [4], in assay [18], in [6] and in assay [7] was inactive. Also, the compound was called inactive in assay [8], in assay [9], in [12], in assay [13] and in assay [15].

In the case of `COC(=O)c1ccccc1S(=O)(=O)NC(=O)N(C)c1nc(C)nc(OC)n1`, the outcome in [15] was inactive.

Turning to `O=C(NC(=O)c1c(F)cccc1F)Nc1ccc(OC(F)(F)C(F)OC(F)(F)F)c(Cl)c1` (stereo not drawn), the call in assay [2], in [3], in assay [16], in [4], in assay [18] and in assay [6] was inactive. The compound was classed as inactive in assay [7], in [8], in assay [9], in assay [12], in [13] and in [17].

On to `CC(C)OC(=O)Nc1cccc(Cl)c1`, for which the outcome in assay [1], in assay [2], in assay [16], in [18], in assay [6] and in assay [7] was inactive. The outcome in assay [8], in [12], in assay [13], in [17] and in assay [15] was inactive. In addition, the half-maximal activity concentration (AC50) is 37.7 µM (active) in assay [4] and 39.5 µM (active) in assay [5].

On to `CC1(c2ccc(Oc3ccccc3)cc2)OC(=O)N(Nc2ccccc2)C1=O` (stereo not drawn), for which the compound was classed as inactive in assay [1], in [2], in assay [3], in [16], in [5] and in [6]. Besides, the result in assay [7], in assay [8], in assay [9], in assay [13], in assay [17] and in assay [15] was inactive.

Regarding `CNC(=O)Oc1ccccc1OC(C)C`, the outcome in [1], in [3], in assay [16], in [4], in assay [5] and in assay [6] was inactive. The outcome in assay [7], in [8], in assay [9], in assay [12], in [13] and in [17] was inactive. For the same compound, the call in assay [15] was inactive.

Turning to `Clc1ccccc1-c1nnc(-c2ccccc2Cl)nn1`, the outcome in assay [1], in assay [2], in assay [3], in [16], in [5] and in [6] was inactive. For the same compound, the call in assay [8], in [9], in [12], in assay [13], in [17] and in [15] was inactive.

In the case of `CC(C)(C)C(O)/C(=C\c1ccc(Cl)cc1Cl)n1cncn1` (stereo not drawn), the AC50 in assay [1] was 70.7 µM (active); in assay [2], 37.4 µM (active); in assay [3], 25 µM (active); in [16], 11.6 µM (active); in assay [4] it was 42.4 µM (active); in assay [5], 8.24 µM (active). In addition, the half-maximal activity concentration (AC50) in assay [6] is 42.5 µM (active). Further, the compound was called inactive in assay [18], in assay [8], in assay [9], in assay [12], in [13] and in assay [15].

In the case of `CCOCN(C(=O)CCl)c1c(C)cccc1CC`, the half-maximal activity concentration (AC50) in assay [1] was 39 µM (active); in assay [13], 47.5 µM (active). Besides, the result in [3], in assay [16], in [4], in assay [5], in assay [18] and in [6] was inactive. Moreover, the compound was called inactive in assay [7], in [8], in assay [9], in [12], in assay [17] and in assay [15].

With `COc1cc(OC)nc(NC(=O)NS(=O)(=O)c2cc(NC=O)ccc2C(=O)N(C)C)n1`, the call in assay [15] was inactive.

`O=C1c2ccccc2C(=O)N1SC(Cl)(Cl)Cl`: the outcome in assay [1], in assay [2], in [3], in assay [16], in assay [4] and in [5] was inactive. Besides, the call in assay [6], in assay [7], in assay [8], in assay [11], in [12] and in [13] was inactive. Also, the outcome in assay [17], in assay [14] and in assay [15] was inactive.

Take `CCC(C)(NC(=O)c1cc(Cl)c(C)c(Cl)c1)C(=O)CCl` (stereo not drawn): the compound was classed as inactive in assay [1], in assay [3], in [16], in [4], in assay [5] and in assay [6]. For the same compound, the compound was classed as inactive in [7], in assay [9], in assay [12], in assay [13], in assay [17] and in [15]. In addition, in [2], the concentration at half-maximal activity (AC50) is 28.2 µM (active).

By AC50 is commonly meant the concentration giving half of the maximal activity seen.
